{"source": "PubChem BioAssay AID1645858", "about": "(Buhrlage Lab, Dana-Farber Cancer Institute and Novartis …, 2021)", "note": "The whole screen tested about 47,000 compounds, of which about 330 (0.7%) were called active. Shown is part of a subset that was picked to be rich in actives. Unmarked numbers belong to inactive results. Cut-off read from the data, not from the text of the source: active = inhibition above about 30%; inactive = the rest."}
{"target": "OTU domain-containing protein 3 (Homo sapiens) (UniProt Q5T2D3)", "sequence (Q5T2D3 whole entry, looked up, the tested form may be a part)": "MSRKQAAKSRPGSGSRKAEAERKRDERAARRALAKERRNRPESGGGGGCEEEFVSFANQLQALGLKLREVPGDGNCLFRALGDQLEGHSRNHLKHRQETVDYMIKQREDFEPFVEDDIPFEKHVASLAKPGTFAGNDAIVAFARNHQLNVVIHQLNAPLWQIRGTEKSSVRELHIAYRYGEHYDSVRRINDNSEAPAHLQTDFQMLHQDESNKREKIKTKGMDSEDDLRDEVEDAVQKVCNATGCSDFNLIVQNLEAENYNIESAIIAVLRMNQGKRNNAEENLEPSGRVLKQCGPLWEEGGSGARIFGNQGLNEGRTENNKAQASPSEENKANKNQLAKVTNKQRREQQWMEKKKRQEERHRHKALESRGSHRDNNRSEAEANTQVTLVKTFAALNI", "experiment": "inhibitors of human OTUD3 deubiquitinase (AID 1645858)", "conditions": "purified OTUD3, Ub-rhodamine fluorescence, 2 h; at 25 µM; active compounds read high"}
{"smiles": "CCc1ccc(S(=O)(=O)N2CCC3(CC2)COCCN(Cc2cccnc2)C3)cc1", "inhibition": "-4.96%"}
{"smiles": "O[C@H]1[C@H](NCc2cnc3ccccc3c2)[C@@H](c2cncnc2)C[C@H]1O", "inhibition": "-7.7%"}
{"smiles": "Cc1ccc(CN2C(=O)C(CC(=O)Nc3ccc(F)cc3)n3c2nc2ccccc23)cc1", "note": "(stereo not given)", "inhibition": "-8.71%"}
{"smiles": "Cc1cnc2nc3c(cc2c1)CN(S(=O)(=O)c1cc(F)ccc1C)CC3", "inhibition": "-230%"}
{"smiles": "COc1cccc(N2CCN(C(=O)c3sc4ncccc4c3-n3cccc3)CC2)c1", "inhibition": "15.3%"}
{"smiles": "CCS(=O)(=O)N1C[C@H]2CN(Cc3ccccc3Cl)C[C@H]2C1", "inhibition": "-1.12%"}
{"smiles": "Cc1nn(-c2ccc(F)cc2F)c2c1C(C(=O)c1cc3ccccc3o1)CC(=O)N2", "note": "(stereo not given)", "inhibition": "-3.81%"}
{"smiles": "Cc1cc(S(=O)(=O)N2CC=C(c3c(C)[nH]c4ccccc34)CC2)ccc1F", "inhibition": "-29.4%"}
{"smiles": "COc1ccccc1CCN[C@H]1CS(=O)(=O)C[C@@H]1S(=O)(=O)c1ccccc1", "inhibition": "2.36%"}
{"smiles": "O=C1NC2(CCN(C(=O)NCc3ccccc3)CC2)Nc2c(Cl)cccc21", "inhibition": "-5.72%"}
{"smiles": "COc1ccc(CNC(=O)c2[nH]nc3c2CCc2ccccc2-3)cc1", "inhibition": "-5.63%"}
{"smiles": "O=C(CNC(=O)C1COc2ccccc2O1)Nc1ccccc1Br", "note": "(stereo not given)", "inhibition": "-5.2%"}
{"smiles": "Cc1ccc(S(=O)(=O)NCCc2nnc3ccc(SCC(=O)NCc4ccc5c(c4)OCO5)nn23)cc1", "inhibition": "11.1%"}
{"smiles": "Cc1ccc(S(=O)(=O)c2cnc3ccccc3c2N2CCC3(CC2)OCCO3)cc1", "inhibition": "1.24%"}
{"smiles": "CCN1C[C@@]23CN(C(=O)c4cccc(Cl)c4)C[C@@H](C[C@@H]2S1(=O)=O)O3", "inhibition": "11.4%"}
{"smiles": "Cc1nn(-c2ccccc2)c(C)c1S(=O)(=O)N1CCN(c2ccccn2)CC1", "inhibition": "-4.16%"}
{"smiles": "Clc1ccc(CNC2CCN(Cc3ccccc3)C2)cc1Cl", "note": "(stereo not given)", "inhibition": "5.2%"}
{"smiles": "O=C(CCc1nnc2ccc(N3CCCC3)nn12)NCc1ccc(F)cc1", "inhibition": "12%"}
{"smiles": "Cc1ccc(Sc2c(C)[nH]n(-c3ccccc3)c2=O)cc1", "inhibition": "7.8%"}
{"smiles": "O=C(N[C@@H]1C[C@@H](Oc2cccnc2)[C@H](O)[C@H]1N1CCCCC1)c1ccccn1", "inhibition": "-9.39%"}
{"smiles": "N#Cc1c(N)nc2c(c1N)CC(C(F)(F)F)O2", "note": "(stereo not given)", "inhibition": "-4.36%"}
{"smiles": "CCC(=O)N(C)CCc1noc(-c2[nH]c3ccc(C)cc3c2C)n1", "inhibition": "-11.5%"}
{"smiles": "Cc1nccc(N2CCC(Cc3cncc(-c4cnc(C)n4C)n3)C2)n1", "note": "(stereo not given)", "inhibition": "3.33%"}
{"smiles": "CCCNC(=O)c1cc(N2CCCC2)n2nccc2n1", "inhibition": "-68.7%"}
{"smiles": "FC(F)(F)c1cc(N2CCCCC2)nc(-c2ccccn2)n1", "inhibition": "-3.6%"}
{"smiles": "O=C(NC(C(=O)N1CCCc2ccccc21)c1ccccc1)c1cnccn1", "note": "(stereo not given)", "inhibition": "14.1%"}
{"smiles": "CCn1c(CNC(=O)c2ccco2)nnc1SCC(=O)Nc1cccc(F)c1", "inhibition": "0.153%"}
{"smiles": "CC(=O)c1ccc(C)c(=O)o1", "inhibition": "9.1%"}
{"smiles": "C=C1CCC2[C@](C)(CCC[C@]2(C)C(=O)OC)[C@H]1CCc1ccoc1CNCC(=O)O", "note": "(stereo not given in full)", "inhibition": "-1.63%"}
{"smiles": "Clc1ccc2[nH]c3c(ccc4c5cc(Cl)ccc5[nH]c43)c2c1", "inhibition": "3.62%"}
{"smiles": "O=c1c(NCCCc2ccccc2)nccn1-c1ccc2c(c1)OCCO2", "inhibition": "-4.73%"}
{"smiles": "COc1ccc(N2CC(c3nnc(NC(=O)CCc4ccccc4)s3)CC2=O)cc1", "note": "(stereo not given)", "inhibition": "17.9%"}
{"smiles": "O=S(=O)(c1cccc2cccnc12)N1CCN(C2CCCCC2)CC1", "inhibition": "-6.63%"}
{"smiles": "Cc1ccc(NC(=O)N2CCC(CC(=O)N3CCCCC3)CC2)cc1", "inhibition": "-0.189%"}
{"smiles": "CC(C)=CCc1cc(O)ccc1O", "inhibition": "-3.32%"}
{"smiles": "O=C(NCc1cccnc1)C1CCN(c2cnc(N3CCCCCC3)nc2)CC1", "inhibition": "-16.6%"}
{"smiles": "O=C(Nc1ccc(Cl)c(Cl)c1)C1C2C=CC3(O2)C1C(=O)N(CCCN1CCN(Cc2ccccc2)CC1)C3C(=O)NC1CCCCC1", "note": "(stereo not given)", "inhibition": "-13.9%"}
{"smiles": "CC(C)=CCC(O)C1=CC(=O)c2c(O)ccc(O)c2C1=O", "note": "(stereo not given)", "inhibition": "94.7% (active)"}
{"smiles": "CN1C[C@H]2CCN(S(=O)(=O)c3ccc(OC(F)(F)F)cc3)C[C@H]21", "inhibition": "5.38%"}
{"smiles": "CCCc1cc(=O)[nH]c2nnc(SCC(=O)N(CC)CC)n12", "inhibition": "-0.85%"}
{"smiles": "CN(C)c1cccc(C(=O)OCC(=O)Nc2ccc(Cl)cn2)c1", "inhibition": "1.07%"}
{"smiles": "Cc1cc(C)nc(N(C(=O)C2CC2)c2ccc(OC(F)(F)F)cc2)n1", "inhibition": "-7.68%"}
{"smiles": "Cc1nc(Nc2ncccn2)cc(C2CCCN2S(=O)(=O)N(C)C)n1", "note": "(stereo not given)", "inhibition": "-8.82%"}
{"smiles": "COc1ccc(/C=C/C(=O)Nc2ccc3c(c2)OCCO3)cc1Br", "inhibition": "-13.2%"}
{"smiles": "Cc1ccccc1CNC(=O)c1cn(C)nc1S(=O)(=O)N1CCC(C)CC1", "inhibition": "1.12%"}
{"smiles": "Cc1nc(-c2ncc[nH]2)cc(C2CCCCN2S(=O)(=O)N(C)C)n1", "note": "(stereo not given)", "inhibition": "-4.61%"}
{"smiles": "CCCCC1CCC(C(=O)N2CCC(C3(C)NC(=O)NC3=O)CC2)CC1", "note": "(stereo not given)", "inhibition": "5.45%"}
{"smiles": "CCOC(=O)c1cc(C(=O)Nc2cccc(C(F)(F)F)c2)n2ccc(C)cc12", "inhibition": "-0.911%"}
{"smiles": "CC1CN(S(=O)(=O)c2cccc(Cl)c2)Cc2ccccc2N1C", "note": "(stereo not given)", "inhibition": "-2.48%"}
{"smiles": "O[C@H]1[C@H](O)[C@H](Oc2cccc(F)c2)CC[C@H]1NCc1ccncc1", "inhibition": "15.2%"}
{"smiles": "Cc1cc2n(n1)CCCN2C(=O)CCC(=O)N1CCN(c2ccc(F)cc2)CC1", "inhibition": "7.75%"}
{"smiles": "CCN1CCC(n2c(C(F)(F)F)nc3c(OC)cccc32)CC1", "inhibition": "5.17%"}
{"smiles": "CS(=O)(=O)c1ccc(C(=O)Nc2ccccc2-c2ccccc2)cc1", "inhibition": "11.2%"}
{"smiles": "O=C(NCCc1ccccc1)c1ccc2c(=O)n(Cc3ccco3)c(=O)n(Cc3cccc([N+](=O)[O-])c3)c2c1", "inhibition": "36.8% (active)"}
{"smiles": "COc1cccc(-c2ocnc2C(=O)NCc2ccc(OC)c(OC)c2)c1", "inhibition": "-12.9%"}
{"smiles": "Cc1occc1C(=O)Nc1cc(-c2ccc(F)cc2)nn1C", "inhibition": "-0.358%"}
{"smiles": "Cc1ccc(S(=O)(=O)c2cn(CC(=O)NC3CCCC3)c3nc(C)ccc3c2=O)cc1", "inhibition": "-8.29%"}
{"smiles": "O=C(NCCc1ccccc1)c1ccc2c(=O)nc3c(-c4ccccc4F)n[nH]n3c2c1", "inhibition": "-7.12%"}
{"smiles": "CN1CCN(c2ccc3nnc(CCC(=O)NC4CCN(Cc5ccccc5)CC4)n3n2)CC1", "inhibition": "5.05%"}
{"smiles": "CCOC(=O)N1CCN(c2nc3c(c(=O)[nH]c(=O)n3C)n2CCSc2ncccn2)CC1", "inhibition": "13.2%"}
{"smiles": "CC(=O)N1CCSc2ccc(S(=O)(=O)N(C)C(C)CCc3ccco3)cc21", "note": "(stereo not given)", "inhibition": "-8.61%"}
{"smiles": "CCOc1ccccc1Oc1nnnn1-c1ccccc1", "inhibition": "23%"}
{"smiles": "CC1(C)Cc2c(c(-c3ccco3)nc3sc4c(SCCCc5ccccc5)ncnc4c23)CO1", "inhibition": "33.5% (active)"}
{"smiles": "O=C(Cn1cccc(-c2nc(-c3ccccc3)no2)c1=O)Nc1ccccc1F", "inhibition": "6.4%"}
{"smiles": "Cc1cccc(Nc2nccnc2C2CCCN2C(=O)c2ccnnc2)n1", "note": "(stereo not given)", "inhibition": "10.1%"}
{"smiles": "CC(C)CNC(=O)C1CCN(c2cncnc2N2CCOCC2)CC1", "inhibition": "0.599%"}
{"smiles": "CCCNc1c(NC(=O)C2CC(=O)N(c3ccccc3)C2)c(=O)oc2ccccc12", "note": "(stereo not given)", "inhibition": "21.6%"}
{"smiles": "O=C(COc1cccc2ccc(N3CCC(Cc4ccccc4)CC3)nc12)NCc1ccc(F)cc1", "inhibition": "36.2% (active)"}
{"smiles": "Cc1cc(C)c2nc3c(cc2c1)CN(Cc1ccco1)C(=O)O3", "inhibition": "19.2%"}
{"smiles": "CCN1CCN(c2ccc(-c3nc(-c4ccc(C)cc4)no3)cn2)CC1", "inhibition": "-1.12%"}
{"smiles": "CCn1c(CN(C)C(=O)Nc2cccc(C)c2)nc2cc(C(=O)N(C)C)ccc21", "inhibition": "10.5%"}
{"smiles": "CC(=O)c1sc(NC(=O)c2ccc(S(=O)(=O)N3CC(C)CC(C)C3)cc2)nc1C", "note": "(stereo not given)", "inhibition": "4.19%"}
{"smiles": "COc1ccc(NC(=O)c2cn(C)nc2S(=O)(=O)N2CCCCCC2)cc1", "inhibition": "11%"}
{"smiles": "Cc1nc2n(n1)CCN(C(=O)c1cc(-c3cccs3)[nH]n1)C2", "inhibition": "0.034%"}
{"smiles": "O=C(Cn1cnc2ccccc21)N1CC(c2nc(-c3ccncc3)no2)C1", "inhibition": "-2.15%"}
{"smiles": "NC(=O)CC[C@H](NC(=O)[C@@H]1CCCN1C(=O)[C@H](Cc1ccccc1)n1c(=O)[nH]c2ccccc2c1=O)C(=O)O", "inhibition": "-2.35%"}
{"smiles": "Cc1ccccc1S(=O)(=O)NCc1nc2cccnc2n1C1CC1", "inhibition": "-1.25%"}
{"smiles": "CCC(C)C1NC(=O)C(Cc2ccc(O)cc2)NC(=O)C(CCC(N)=O)NC(=O)C2CCCN2C(=O)C(C(C)C)NC(=O)C(CCC(=O)O)NC(=O)C(C(C)O)NC(=O)C(NC(=O)C(CCCN)NC(=O)C(CCC(=O)O)NC(=O)CCCCCCCCCCCCCC(C)C)Cc2ccc(cc2)OC1=O", "note": "(stereo not given)", "inhibition": "5.05%"}
{"smiles": "C[C@@H]1CC[C@H]2C(CN3CCCC(C)(C)C3)C(=O)O[C@]23[C@H]1CC[C@@]1(C)O[C@@H]31", "note": "(stereo not given in full)", "inhibition": "-0.238%"}
{"smiles": "O=C(Cc1c[nH]c2ccccc12)NC1(c2nc(-c3ccncc3)no2)CCCCC1", "inhibition": "-15.9%"}
{"smiles": "Cc1ccccc1C(=O)N1CCC2(CC1)c1ncc(-c3cccnc3)n1CCN2C", "inhibition": "-6.54%"}
{"smiles": "O=C(Cn1cccc1-c1nnc(C2CC2)o1)NC1CCCCC1", "inhibition": "-15.9%"}
{"smiles": "CCc1ccc(S(=O)(=O)Nc2cc(C(=O)Nc3ccccc3)ccc2OC)cc1", "inhibition": "-4%"}
{"smiles": "O=C(c1ccc(N2CCCC2)nn1)N1CCN(c2ccccn2)CC1", "inhibition": "0.782%"}
{"smiles": "COC(=O)c1ccc(NC(=O)CSc2nnc(C(C)Oc3ccccc3)n2C)cc1", "note": "(stereo not given)", "inhibition": "-2.47%"}
